# Test results taken from PubChem BioAssay AID485346 (Sanford-Burnham Center for Chemical Genomics, 2010).
# Hit rate of the full screen: of about 330,000 compounds, about 10,000 (3%) were called active. This is one part of a sample in which actives are shown more often than they occur. Unmarked numbers belong to inactive results.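 How the source made its calls: active means inhibition of at least 50% at 8 µM in the primary screen; inactive means the rest.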
# Target: Protein Mdm4 (Homo sapiens) + E3 ubiquitin-protein ligase Mdm2 (Homo sapiens) (UniProt O15151+Q00987)
# Sequence (O15151 whole entry, looked up): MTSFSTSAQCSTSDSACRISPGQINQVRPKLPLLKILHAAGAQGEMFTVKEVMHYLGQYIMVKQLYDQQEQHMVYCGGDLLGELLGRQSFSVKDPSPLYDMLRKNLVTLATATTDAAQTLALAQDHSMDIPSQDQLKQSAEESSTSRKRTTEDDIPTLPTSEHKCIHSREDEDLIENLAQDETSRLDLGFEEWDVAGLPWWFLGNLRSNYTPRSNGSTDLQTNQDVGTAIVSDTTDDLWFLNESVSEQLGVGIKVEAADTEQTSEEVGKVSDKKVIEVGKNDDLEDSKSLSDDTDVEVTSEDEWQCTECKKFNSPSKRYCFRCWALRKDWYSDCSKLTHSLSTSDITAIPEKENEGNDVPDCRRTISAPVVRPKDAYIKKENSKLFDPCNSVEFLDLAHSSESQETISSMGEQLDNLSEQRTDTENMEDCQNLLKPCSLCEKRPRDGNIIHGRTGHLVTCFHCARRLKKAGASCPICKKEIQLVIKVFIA
# Sequence (Q00987 whole entry, looked up): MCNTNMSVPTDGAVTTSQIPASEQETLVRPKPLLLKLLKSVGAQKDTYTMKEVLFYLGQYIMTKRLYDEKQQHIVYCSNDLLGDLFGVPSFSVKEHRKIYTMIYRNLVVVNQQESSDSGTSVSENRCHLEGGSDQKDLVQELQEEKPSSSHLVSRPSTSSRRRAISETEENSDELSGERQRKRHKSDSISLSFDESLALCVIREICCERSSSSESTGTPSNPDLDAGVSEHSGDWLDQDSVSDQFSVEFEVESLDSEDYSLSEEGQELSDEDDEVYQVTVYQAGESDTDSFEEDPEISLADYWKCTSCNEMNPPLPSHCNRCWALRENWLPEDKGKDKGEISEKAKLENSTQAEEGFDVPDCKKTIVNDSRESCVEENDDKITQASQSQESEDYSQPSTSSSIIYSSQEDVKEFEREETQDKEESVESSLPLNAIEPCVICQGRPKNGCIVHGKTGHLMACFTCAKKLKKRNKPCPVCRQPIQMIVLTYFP
# Assay: disruptors of Mdm2/MdmX RING complex – cell-based, luminescence, split luciferase, SaOS-2, uHTS, primary screen (AID 485346)
# Settings: SaOS-2 split-luciferase Mdm2/MdmX complementation, at 8 µM, stronger effect = higher value
row,SMILES,inhibition
1,Cc1c(/C=N\NC(=O)c2cc3ccccc3o2)c2ccccc2n1C,50.8% (active)
2,CC[C@]1(O)C[C@@H]2CN(CCc3c([nH]c4ccccc34)[C@@](C(=O)OC)(c3cc4c(cc3OC)N(C)[C@H]3[C@@](O)(C(=O)OC)[C@H](OC(C)=O)[C@]5(CC)C=CCN6CC[C@]43[C@@H]65)C2)C1,85.9% (active)
3,Cc1ccc(C)c(-n2nnnc2SCC(=O)c2c(N)n(C)c(=O)n(C)c2=O)c1,24.7%
4,Cc1ccc(/C=C2/SC(=S)N(CCC(=O)NCCCN3CCOCC3)C2=O)cc1,-3.05%
5,CCC1(CC)NC(=O)N(CC(=O)OCC(=O)c2cc(C)c(C)cc2C)C1=O,22.7%
6,COc1ccc(N(C(=O)c2snc(C(N)=O)c2N)C(C(=O)NC2CCCC2)c2ccc(C)o2)c(OC)c1 (configuration not stated),8.7%
7,O=C(C1CC1)N1N=C(c2ccc(Br)cc2)CC1(O)C(F)(F)F (configuration not stated),-5.88%
8,CCOCc1nnc(NC(=O)CCC2CCCCC2)s1,15.7%
9,CN(C)c1ccnc2sc3c(=O)n(Cc4ccccc4)cnc3c12,59.1% (active)
10,CCCCNc1c(-c2cccc(Sc3ccc(OC)cc3)c2)nc2ccccn12,78.3% (active)
11,CN(C(=O)c1cc2c(=O)n3ccccc3nc2s1)C1CCCCC1,-88.5%
12,CCNC(=O)COC(=O)/C=C/c1c(C)nn(Cc2cccc(OC)c2)c1Cl,11.4%
13,COc1ccc(NC(=O)CCCC2CCCCC2)c(OC)c1,-13.7%
14,O=C(Nc1cnn(Cc2ccc(Cl)cc2)c1)C1CCCC1,20.2%
15,CC1CC(=O)Nc2ccccc2N1C(=O)COc1ccc2cc(Br)ccc2c1 (configuration not stated),20%
16,N#Cc1ccc(C(=O)Nc2cccc3cccnc23)c(F)c1,56.2% (active)
17,Cc1ccc(-c2cc(=O)[nH]c(NCc3ccccc3)n2)cc1,-3.28%
18,O=C(CCCN1C(=O)/C(=C/c2ccco2)SC1=S)Nc1ccccc1,68.6% (active)
19,O=C(Nc1cc2ccccc2oc1=O)C1CCCCC1,-82.7%
20,c1csc(-c2nnc(COc3ccc4c(c3)OCO4)o2)c1,-40.3%
21,CCOC(=O)C(C(=O)OCC)C(C#N)c1ccccc1 (configuration not stated),-30.8%
22,CC(C)(c1ccccc1)c1ccc(OCCN)cc1,29.2%

row,SMILES,inhibition
1,COC(C[C@@H](O)[C@H](C)[C@H](O)COCc1ccccc1)OC,26.1%
2,Cc1cccc(OCC(O)CN2CCN(S(=O)(=O)c3ccc(C)cc3C)CC2)c1 (configuration not stated),-4.83%
3,Cc1cccc(OCC(O)Cn2c(N3CCCCC3)nc3c2c(=O)[nH]c(=O)n3C)c1 (configuration not stated),-19.9%
4,O=C1CC(Cc2ccc(Cl)cc2)C(=O)N1c1cc(Cl)ccn1 (configuration not stated),-4.34%
5,Fc1ccccc1-c1cc2cc3c(cc2cn1)OCO3,-231%
6,CCOC(=O)c1ccccc1NC(=O)CSc1nc2ccccc2c(=O)[nH]1,10.1%
7,Cc1ccc(-c2csc(NC3OC(=O)c4ccccc43)n2)cc1 (configuration not stated),63.6% (active)
8,O=C(NNC(=O)C1C2CCC(C2)C1C(=O)O)c1ccc(Cl)cc1 (configuration not stated),-14%
9,O=C(NCCN1CCOCC1)c1ccc(/C=C2\Sc3ccccc3N(Cc3ccc(F)cc3)C2=O)cc1,62.4% (active)
10,Brc1c(CSc2nncc3ccccc23)nc2ccccn12,21.7%
11,CC(=O)Nc1ccc(S(=O)(=O)N(CCc2ccccc2)CC(=O)N/N=C/c2ccc(C(=O)O)cc2)cc1,-1.72%
12,CC1(c2ccccc2)NC(=O)N(CC(=O)Nc2cc(Cl)ccc2N2CCOCC2)C1=O (configuration not stated),6.67%
13,CCN(CC)c1ccc(NC(=O)CCc2nnc3ccc(N4CCCCC4)nn23)c(C)c1,15.3%
14,Cc1noc(C)c1C(=O)OCC(=O)N1CCN(S(=O)(=O)c2ccc3ccccc3c2)CC1,-6.59%
15,Cc1ccc(NC(=O)c2cccc(S(=O)(=O)N3CCCc4ccccc43)c2)nc1,2.43%
16,O=C(Cc1ccc2c(c1)CCCC2)Nc1ccccc1Cl,-28.4%
17,Cc1nnc(N/N=C/C2CC=CCC2)[nH]c1=O (configuration not stated),12.6%
18,O=C1NC2(CCCCC2)N=C1c1ccccc1,4.91%
19,O=c1[nH]nc(SCCS(=O)(=O)c2ccc(F)cc2)n1-c1ccccc1C(F)(F)F,25.1%
20,CCN(Cc1ccncc1)C(=O)CCc1ccccc1,16.5%
21,Cc1cccc(CS(=O)(=O)c2ncc(Cl)c(C(=O)Nc3ccc(F)cc3)n2)c1,82.1% (active)
22,CCOc1ccccc1NC(=O)Cc1cccs1,2.43%

row,SMILES,inhibition
1,CCCCCCCNC(=O)C1(CC2CC(c3cccc(Br)c3)=NO2)CCN(C(=O)c2cc(OCC)c(OCC)c(OCC)c2)CC1 (configuration not stated),18.1%
2,COc1cc(C(CCN2CCN(c3ccccc3)CC2)c2c(OC)cc(OC)c3ccc(=O)oc23)cc(OC)c1OC (configuration not stated),15.2%
3,CCc1nnc(NC(=O)CCC(=O)N2CCN(c3cc(C)ccc3C)CC2)s1,13.7%
4,CCN(CC)CCN1C(=O)C2C(C(=O)Nc3ccc(Br)cc3)C3C=CC2(O3)C1C(=O)NC1CCCCC1 (configuration not stated),-3.95%
5,COc1cc(Cl)c(C)cc1NC(=O)[C@@H]1CCCN1C(=O)c1cccs1,6.14%
6,Cc1ccc(CN2CCC(N3CCC(C(=O)NCC4CCCO4)CC3)CC2)o1 (configuration not stated),1.75%
7,CS(=O)(=O)c1ccc(-c2nnn(CC(=O)Nc3ccc4c(c3)OCCO4)n2)cc1,86.1% (active)
8,COc1ccc(NC(=O)N(C)C[C@H]2Oc3ccc(NC(=O)C4CC4)cc3C(=O)N([C@H](C)CO)C[C@@H]2C)cc1,-5.08%
9,Cc1ccc(C(=O)NCC(=O)NCc2cc(=O)n(C)c(=O)n2C)cc1,-0.269%
10,CCN(C(=O)CSc1nnnn1-c1ccc(OC)cc1)C1CCS(=O)(=O)C1 (configuration not stated),-4.86%
11,Cc1c(Cl)cccc1NC(=O)Nc1ccc(C(=O)N2CCCC2)cc1,41.9%
12,COc1ccc(CCNC(=O)CN(c2ccccc2)S(C)(=O)=O)cc1OC,-2.08%
13,CCOc1ccc(C(C)=O)cc1COC(=O)CNC(=O)c1cccs1,26.9%
14,CCNC(=O)N(CC)C[C@H]1N[C@@](CC)(C(=O)OC)[C@H]2C(=O)N(Cc3ccccc3)C(=O)[C@@H]12,13.8%
15,COc1ccc(C(=O)COC(=O)c2nn(C)c(=O)c3ccccc23)c(OC)c1,3.83%
16,O=C(COC(=O)/C(=C/c1cccs1)c1cccs1)NCc1ccccc1Cl,-28%
17,COc1ccc(N2C(=O)C(O)C2c2ccc(C)cc2)cc1 (configuration not stated),17.5%
18,COCCn1c(C)cc(C(=O)COC(=O)CNC(=O)c2ccco2)c1C,3.33%
19,CCc1ccc(CNC(=O)C2CCN(c3nnc(C)c4c(C)n(-c5ccc(C)cc5)nc34)CC2)cc1,89% (active)
20,CC(C)c1nnc(NC(=O)C2CC(=O)N(CCc3ccc(F)cc3)C2)s1 (configuration not stated),-16.4%
21,COc1cc(C)cc(CN2CCC(Cc3ccccc3)CC2)c1O,-29.4%
22,Cc1ccc(-c2nn(C(C)(C)C)c3ncnc(N)c23)cc1,79% (active)

row,SMILES,inhibition
1,O=C(N/N=C/c1cccc(O)c1)c1cc2c(ccc3ccccc32)o1,-1.11%
2,C=CCOC(=O)C1=C[C@H](c2ccc(Br)cc2)C[C@H](OCCCCO)O1,25.6%
3,O=C(CSc1cccc2cccnc12)N/N=C/c1cccnc1,54.3% (active)
4,O=C(/C=C/c1ccc(Cl)c([N+](=O)[O-])c1)c1ccc(O)cc1,98.7% (active)
5,O=C(NCCc1ccc(F)cc1)c1ccc(S(=O)(=O)N2CCCCC2)cc1,0.124%
6,O=S1(=O)CCO[C@H]2Cc3ccccc3[C@H]2N1Cc1ccccc1,-0.566%
7,CC1(C)S[C@@H]2[C@H](NC(=O)COc3ccccc3)C(=O)N2C1C(=O)OCc1ccccc1 (some centres not stated),-0.93%
8,COc1cc(Cl)cc(C2NC(=O)NC(C)=C2C(=O)NCc2ccccc2)c1O (configuration not stated),-8.24%
9,Cc1ccc(-c2nnc(-c3ccc(NC(=O)c4cccs4)cc3)o2)cc1,93.9% (active)
10,O=C(NC1C2CC3CC(C2)CC1C3)c1ccc(N2CCNCC2)c([N+](=O)[O-])c1 (configuration not stated),34.8%
11,Cc1cc(C(=O)COc2ccccc2[N+](=O)[O-])c(C)n1-c1cccc(S(=O)(=O)N2CCOCC2)c1,71.1% (active)
12,CC(OC(=O)CNC(=O)c1ccc(Cl)c([N+](=O)[O-])c1)C(=O)NCc1ccco1 (configuration not stated),27.3%
13,O=C(CN1C(=O)c2ccccc2S1(=O)=O)NC1CCCCC1,12.3%
14,Fc1ccc(-c2ccc(CNCc3ccccn3)o2)cc1Cl,1.76%
15,CN1CCC(N(C)S(=O)(=O)c2ccc(NC(=O)c3cccc(C#N)c3)cc2)CC1,-11.1%
16,CC(C)c1ccc(NC(=O)[C@@H](NC(=O)N2CC(=O)Nc3ccccc32)C(C)C)cc1,46.3%
17,COCc1cc(C)nc2sc(C(=O)NC3CCCCC3)c(N)c12,7.84%
18,CCOC(=O)N1CCN(C(=O)C(=O)Nc2sc3c(c2C#N)CC(C)(C)OC3)CC1,13.5%
19,CCOc1cc2[nH]c(=S)n(Cc3ccc(C(=O)NCCOC)cc3)c(=O)c2cc1OCC,19.2%
20,CCNCCC(=O)N1c2ccccc2Sc2ccc(NC(=O)OCC)cc21,11.1%
21,COc1ccc(Cl)cc1NC(=O)NC(C)C(C)(C)C (configuration not stated),-21.5%
